Measured values as given in PubChem BioAssay (NCI).
This is part of a sample that, as a whole, favours compounds with a hit. Of some 83,000 tested, about 20% had one in any assay.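 Method: cells in 96-well plates; compound added at one concentration; 48 h incubation; percent growth measured; values under 10 scored active.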 Calls of active or inactive are those of the source.

Assays:
Assay in all cases: NCI-60 one-dose screen, 48 h (100 = growth as untreated, 0 = no growth, -100 = all killed)
Settings in all cases: 10 µM unless noted
SR leukemia = test system: SR leukemia
RPMI-8226 leukemia = test system: RPMI-8226 leukemia
OVCAR-8 ovarian = test system: OVCAR-8 ovarian
OVCAR-5 ovarian = test system: OVCAR-5 ovarian
OVCAR-4 ovarian = test system: OVCAR-4 ovarian
SK-OV-3 ovarian = test system: SK-OV-3 ovarian
IGROV1 ovarian = test system: IGROV1 ovarian
OVCAR-3 ovarian = test system: OVCAR-3 ovarian
HS 578T breast = test system: HS 578T breast
NCI/ADR-RES ovarian = test system: NCI/ADR-RES ovarian
T-47D breast = test system: T-47D breast
BT-549 breast = test system: BT-549 breast
MDA-MB-435 melanoma = test system: MDA-MB-435 melanoma
SW-620 colon = test system: SW-620 colon
MCF7 breast = test system: MCF7 breast
HCT-116 colon = test system: HCT-116 colon
HCC-2998 colon = test system: HCC-2998 colon
KM12 colon = test system: KM12 colon

Measured: growth

C/C(=C\CCc1ccoc1)CC/C=C(\C)CCCNc1ccc(F)cc1
inactive: SR leukemia 83.4% | RPMI-8226 leukemia 53.8% | OVCAR-8 ovarian 101% | OVCAR-5 ovarian 93.5% | OVCAR-4 ovarian 75.2% | SK-OV-3 ovarian 101% | IGROV1 ovarian 91.7% | OVCAR-3 ovarian 99.9% | HS 578T breast 109% | NCI/ADR-RES ovarian 98.1% | T-47D breast 77.8% | BT-549 breast 97.1% | MDA-MB-435 melanoma 99.2% | SW-620 colon 90.6% | MCF7 breast 92.8% | HCT-116 colon 85.2% | HCC-2998 colon 111% | KM12 colon 96.3%

[N-]=[N+]=NCc1ncc(-c2ccc(C(F)(F)F)cc2)c(NC2CCCCCC2)n1
inactive: RPMI-8226 leukemia 53.3% [50 µM] | OVCAR-8 ovarian 70.8% [50 µM] | OVCAR-5 ovarian 90.7% [50 µM] | OVCAR-4 ovarian 88.3% [50 µM] | SK-OV-3 ovarian 90.1% [50 µM] | IGROV1 ovarian 75.9% [50 µM] | OVCAR-3 ovarian 61.4% [50 µM] | HS 578T breast 83.1% [50 µM] | NCI/ADR-RES ovarian 88.4% [50 µM] | T-47D breast 63.1% [50 µM] | BT-549 breast 81.9% [50 µM] | MDA-MB-435 melanoma 61.6% [50 µM] | SW-620 colon 75.4% [50 µM] | MCF7 breast 66.2% [50 µM] | HCT-116 colon 40.5% [50 µM] | HCC-2998 colon 85.8% [50 µM] | KM12 colon 46.8% [50 µM]
active: SR leukemia 5.36% [50 µM]

CC(=O)c1ccccc1NC(=O)C(C)(c1ccccc1)c1ccccc1
inactive: SR leukemia 65.9% | RPMI-8226 leukemia 57.3% | OVCAR-8 ovarian 90.2% | OVCAR-5 ovarian 91.3% | OVCAR-4 ovarian 97.9% | SK-OV-3 ovarian 103% | IGROV1 ovarian 101% | OVCAR-3 ovarian 103% | HS 578T breast 34.3% | NCI/ADR-RES ovarian 63.8% | T-47D breast 67.7% | BT-549 breast 75.7% | MDA-MB-435 melanoma 98.6% | SW-620 colon 93.4% | MCF7 breast 102% | HCT-116 colon 42.1% | HCC-2998 colon 108% | KM12 colon 85%

CCCCCCCCCCCCCCCCNC(=O)Nc1ccc2ccccc2c1
inactive: SR leukemia 95.6% | RPMI-8226 leukemia 102% | OVCAR-8 ovarian 104% | OVCAR-5 ovarian 111% | OVCAR-4 ovarian 113% | SK-OV-3 ovarian 101% | IGROV1 ovarian 101% | OVCAR-3 ovarian 116% | HS 578T breast 107% | NCI/ADR-RES ovarian 110% | T-47D breast 108% | BT-549 breast 97.4% | MDA-MB-435 melanoma 103% | SW-620 colon 94.2% | MCF7 breast 94.5% | HCT-116 colon 101% | HCC-2998 colon 109% | KM12 colon 111%

N#Cc1c(-c2ccccc2)cc(-c2ccccc2)n(CCCCC(=O)O)c1=O
inactive: SR leukemia 65.1% | RPMI-8226 leukemia 96.2% | OVCAR-8 ovarian 96% | OVCAR-5 ovarian 98% | OVCAR-4 ovarian 115% | SK-OV-3 ovarian 136% | IGROV1 ovarian 102% | OVCAR-3 ovarian 101% | HS 578T breast 101% | NCI/ADR-RES ovarian 80.5% | T-47D breast 103% | BT-549 breast 91% | MDA-MB-435 melanoma 59.4% | SW-620 colon 90.9% | MCF7 breast 78.2% | HCT-116 colon 93.3% | HCC-2998 colon 95.6% | KM12 colon 79.7%

CNNc1ncnc2c1cnn2-c1ccc(S(N)(=O)=O)cc1
inactive: SR leukemia 65.6% | RPMI-8226 leukemia 94% | OVCAR-8 ovarian 81.8% | OVCAR-5 ovarian 99.8% | OVCAR-4 ovarian 106% | SK-OV-3 ovarian 115% | IGROV1 ovarian 104% | OVCAR-3 ovarian 87.7% | HS 578T breast 104% | NCI/ADR-RES ovarian 87% | T-47D breast 98.2% | BT-549 breast 109% | MDA-MB-435 melanoma 114% | SW-620 colon 98.6% | MCF7 breast 104% | HCT-116 colon 100% | HCC-2998 colon 99.3% | KM12 colon 91.9%

COc1ccc2c(c1)sc1nc(-c3ccc(Br)cc3)cn12
inactive: SR leukemia 120% | RPMI-8226 leukemia 112% | OVCAR-8 ovarian 102% | OVCAR-5 ovarian 101% | OVCAR-4 ovarian 100% | SK-OV-3 ovarian 117% | OVCAR-3 ovarian 122% | HS 578T breast 125% | NCI/ADR-RES ovarian 92.4% | T-47D breast 85% | BT-549 breast 120% | MDA-MB-435 melanoma 103% | SW-620 colon 101% | MCF7 breast 80.4% | HCT-116 colon 92.4% | HCC-2998 colon 115% | KM12 colon 102%
active: IGROV1 ovarian -23.9%

COc1cccc(CCN2C(=O)CCC3=C2CCC3=O)c1
inactive: SR leukemia 102% | RPMI-8226 leukemia 98.1% | OVCAR-8 ovarian 108% | OVCAR-5 ovarian 104% | OVCAR-4 ovarian 104% | SK-OV-3 ovarian 102% | IGROV1 ovarian 103% | OVCAR-3 ovarian 114% | HS 578T breast 130% | NCI/ADR-RES ovarian 104% | T-47D breast 102% | BT-549 breast 101% | MDA-MB-435 melanoma 107% | SW-620 colon 119% | MCF7 breast 103% | HCT-116 colon 97.7% | HCC-2998 colon 104%

O=C1C2C(C(=O)N1CC[Se][Se]CCN1C(=O)C3C(C1=O)[C@H]1C=C[C@@H]3C1)[C@H]1C=C[C@@H]2C1 (stereo not given in full)
active: SR leukemia 4.3% | RPMI-8226 leukemia -43.7% | OVCAR-8 ovarian -80.7% | OVCAR-5 ovarian -15.4% | OVCAR-4 ovarian -33.3% | SK-OV-3 ovarian -50% | IGROV1 ovarian -47.2% | OVCAR-3 ovarian -58% | HS 578T breast -11.4% | NCI/ADR-RES ovarian -10.9% | T-47D breast 5.4% | BT-549 breast -40.3% | MDA-MB-435 melanoma -65.9% | SW-620 colon 8.38% | MCF7 breast 9.03% | HCT-116 colon 1.96% | KM12 colon 0.112%
inactive: HCC-2998 colon 28.6%

O=C1CNc2cc(Cl)ccc2N1
inactive: SR leukemia 94.7% | RPMI-8226 leukemia 103% | OVCAR-8 ovarian 99.7% | OVCAR-5 ovarian 102% | OVCAR-4 ovarian 115% | SK-OV-3 ovarian 106% | IGROV1 ovarian 103% | OVCAR-3 ovarian 108% | HS 578T breast 97.4% | NCI/ADR-RES ovarian 108% | T-47D breast 99.5% | BT-549 breast 97.7% | MDA-MB-435 melanoma 114% | SW-620 colon 105% | MCF7 breast 102% | HCT-116 colon 104% | HCC-2998 colon 104% | KM12 colon 103%

CC(=O)N1N=C(c2ccc(Nc3ccnc4cc(Cl)ccc34)cc2)CC1c1ccc(Cl)cc1 (stereo not given)
active: SR leukemia 2.79% | MDA-MB-435 melanoma 6.15%
inactive: RPMI-8226 leukemia 22.3% | OVCAR-8 ovarian 66.9% | OVCAR-5 ovarian 87.9% | OVCAR-4 ovarian 45.2% | SK-OV-3 ovarian 68.1% | IGROV1 ovarian 51.1% | OVCAR-3 ovarian 29.2% | HS 578T breast 41% | NCI/ADR-RES ovarian 22.9% | T-47D breast 25.5% | BT-549 breast 54.7% | SW-620 colon 63.1% | MCF7 breast 25.6% | HCT-116 colon 55.6% | HCC-2998 colon 44.4% | KM12 colon 36.5%

O=c1c2ccccc2c2nccn2c2cc(Cl)ccc12
inactive: SR leukemia 11% | RPMI-8226 leukemia 64.8% | OVCAR-8 ovarian 75.3% | OVCAR-5 ovarian 53.2% | OVCAR-4 ovarian 81.5% | SK-OV-3 ovarian 113% | IGROV1 ovarian 61.7% | OVCAR-3 ovarian 99.1% | HS 578T breast 77.1% | NCI/ADR-RES ovarian 57.5% | T-47D breast 84.6% | BT-549 breast 89% | MDA-MB-435 melanoma 94.5% | SW-620 colon 80.7% | MCF7 breast 122% | HCT-116 colon 76.4% | HCC-2998 colon 67.3% | KM12 colon 150%

COc1cnc2c(c1)C(=O)c1c-2n(CCCNC2=NCCS2)c(=O)c2cc(F)ccc12
active: SR leukemia -8.78% | RPMI-8226 leukemia -14.3% | SW-620 colon -22% | MCF7 breast 3.19% | HCT-116 colon -75.3%
inactive: OVCAR-8 ovarian 31.3% | OVCAR-5 ovarian 53.2% | OVCAR-4 ovarian 63.1% | SK-OV-3 ovarian 11.1% | IGROV1 ovarian 38% | OVCAR-3 ovarian 32.6% | HS 578T breast 65.5% | NCI/ADR-RES ovarian 34.6% | T-47D breast 19.1% | BT-549 breast 13.4% | MDA-MB-435 melanoma 41.8% | HCC-2998 colon 65.5% | KM12 colon 46.7%

OC(c1ccccc1)C(NCc1ccccc1)c1ccccc1 (stereo not given)
inactive: SR leukemia 103% | RPMI-8226 leukemia 84.3% | OVCAR-8 ovarian 109% | OVCAR-5 ovarian 88.6% | OVCAR-4 ovarian 94.3% | SK-OV-3 ovarian 101% | IGROV1 ovarian 96.7% | OVCAR-3 ovarian 111% | HS 578T breast 107% | NCI/ADR-RES ovarian 85.1% | T-47D breast 91.7% | BT-549 breast 98.7% | MDA-MB-435 melanoma 78.9% | SW-620 colon 92.9% | MCF7 breast 97.1% | HCT-116 colon 66.1% | HCC-2998 colon 105% | KM12 colon 102%

COc1cnc2c(c1)C(=O)c1c-2n(CCCn2ccnc2)c(=O)c2cc(F)ccc12
inactive: HS 578T breast 15.5%
active: SR leukemia -25% | RPMI-8226 leukemia -28.2% | OVCAR-8 ovarian 5.92% | OVCAR-5 ovarian -30.4% | OVCAR-4 ovarian -0.273% | SK-OV-3 ovarian -22.5% | IGROV1 ovarian 4.03% | OVCAR-3 ovarian -35.5% | NCI/ADR-RES ovarian -3.87% | T-47D breast -9.74% | BT-549 breast -11.2% | MDA-MB-435 melanoma -60.3% | SW-620 colon -45.2% | MCF7 breast 0.795% | HCT-116 colon -49.9% | HCC-2998 colon 4.65% | KM12 colon 0.0466%

C/C(=C\CCc1ccoc1)CC/C=C(\C)CCCN1CCOCC1
inactive: SR leukemia 21% | RPMI-8226 leukemia 20.8% | OVCAR-8 ovarian 71.5% | OVCAR-5 ovarian 63% | OVCAR-4 ovarian 58.3% | SK-OV-3 ovarian 74.4% | IGROV1 ovarian 71.3% | OVCAR-3 ovarian 51.8% | HS 578T breast 69.9% | NCI/ADR-RES ovarian 74.5% | T-47D breast 27.4% | BT-549 breast 58.9% | MDA-MB-435 melanoma 71.8% | SW-620 colon 57.8% | MCF7 breast 28.1% | HCT-116 colon 39.2% | HCC-2998 colon 62.3% | KM12 colon 56.9%

Nc1ccn(C2O[C@H](CO)[C@@H](O)[C@@H]2O)c(=O)n1 (stereo not given in full)
active: SR leukemia 9.93%
inactive: RPMI-8226 leukemia 64.4% | OVCAR-8 ovarian 34% | OVCAR-5 ovarian 70.1% | OVCAR-4 ovarian 83.4% | SK-OV-3 ovarian 55.6% | IGROV1 ovarian 51.9% | OVCAR-3 ovarian 67.6% | HS 578T breast 107% | NCI/ADR-RES ovarian 34.6% | T-47D breast 80.5% | BT-549 breast 81.2% | MDA-MB-435 melanoma 45.3% | SW-620 colon 45.9% | MCF7 breast 24% | HCT-116 colon 32.4% | HCC-2998 colon 53.5% | KM12 colon 58.1%
